Drawing on PubChem BioAssay (NCI), this text covers growth for 87 compounds.

The assay deals with HL-60(TB) leukemia. Briefly: NCI-60 one-dose screen, 48 h (100 = growth as untreated, 0 = no growth, -100 = all killed). Particulars: 10 µM unless noted.

Values joined by “and” are separate entries in the source; they are usually repeats but may differ in a detail not shown here. Identical values can stand only once. The panel holds about 83,000 compounds, 20% with a hit somewhere; the sample as a whole holds those more often.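 Method: cells in 96-well plates; compound added at one concentration; 48 h incubation; percent growth measured; values under 10 scored active.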 Active and inactive are the calls of the source.

Regarding `COc1cccc(O)c1O`, the growth is 73.6% (inactive).

For the compound `CNS(=O)(=O)Oc1ccc(-c2ccc3occc3c2)cc1`, the growth was 100% (inactive). The same measure for `O=CN1N=C(c2ccc(Cl)cc2)CC1c1cccc(Nc2ccnc3cc(Cl)ccc23)c1` (configuration not stated): -24.6% (active); for `c1ccc2c(c1)CCN(NCCN1CCCC1)C2`: 96.9% (inactive); for `Nc1cc(N)c(S(=O)(=O)O)cc1N=Nc1cc([N+](=O)[O-])ccc1O`: 92.5% (inactive). The value for `Nc1c(C(=O)Nc2ccc(Cl)cc2)cc(-c2nc3ccccc3s2)c(=O)n1NS(=O)(=O)c1ccc(Cl)cc1` was 100% (inactive). The value for `Nc1ncnc2nc(Br)[nH]c12` was 90.3% (inactive).

Consider `CCc1nc2cc(/C=C/C(=O)NO)ccc2c(=O)n1CCc1ccc(F)cc1`, for which the growth was -7.3% (active). The same measure for `NC(N)=NN=C(c1ccccc1)c1ccccc1`: -8.59% (active). Take `O=C(NCCNc1nccc(-c2c(-c3cccc(O)c3)nc3sccn23)n1)c1cccc(C(F)(F)F)c1`: the growth is 95.5% (inactive).

Regarding `O=C(CCl)Nc1ccccc1SCc1cc(Cl)cc2c1OCOC2`, the growth is 49.4% (inactive). For the compound `COc1nccc2cc3c(=O)n4c(cc5ccccc54)c(=O)n3c12`, the growth was 93.5% (inactive). Consider `COC(=O)[C@]12CC[C@@H](C)[C@H](C)[C@@H]1C1=CC[C@@H]3[C@@]4(C)CC(=O)[C@H](O)[C@@](C)(CO)[C@@H]4C(=O)C[C@@]3(C)[C@]1(C)CC2`, for which the growth was -33.3% (active). The same measure for `O=[P@@]1(c2ccccc2)O[C@H](COCc2ccccc2)[C@@H](OCc2ccccc2)[C@H](OCc2ccccc2)[C@H]1NCc1ccccc1`: -25.1% (active); for `Cc1sc2nc(NCCc3c[nH]c4ccc(Cl)cc34)[nH]c(=O)c2c1C`: 7.05% (active). Turning to `C[C@]12CC[C@@H]3c4ccc(O)cc4C[C@@H](O)[C@H]3[C@@H]1CC[C@@H]2O`, the growth is 101% (inactive). The value for `COC(=O)c1ccc(C(=O)Nc2ccccc2N)cc1` was -18.5% (active); that for `O=C(NCCc1ccccc1)/C(=C\c1ccc(Cl)cc1Cl)NC(=O)c1ccccc1` was 112% (inactive). Take `COc1ccc(/C=C2/C(=O)NC(SCC(=O)N3CCN(c4cc5c(cc4F)c(=O)c(C(=O)O)cn5C4CC4)CC3)=NC2N)cc1OC` (configuration not stated): the growth is 104% (inactive). For the compound `CCN(C(C)=O)c1ccc([N+](=O)[O-])cc1`, the growth is 114% (inactive).

As to `O=C(CC(c1ccccc1)N1CCOCC1)c1ccccc1` (configuration not stated), the growth is 83.1% (inactive). The value for `Cc1cc(=O)[nH]c(O)c1C#N` was 109% (inactive) and 137% (inactive). The same measure for `CCCCCCCCCCCCCCCCCC1=NCCN1CCO`: 36.3% (inactive); for `COc1cc(-c2nnc(-c3nc(-c4cc(OC)c(OC)c(OC)c4)n4ccccc34)o2)ccc1N`: 64.8% (inactive). The value for `CC(=O)OC(OC(C)=O)C1CCCO1` (configuration not stated) was 147% (inactive); that for `C=CCSc1n[nH]c(-c2cccs2)n1` was 111% (inactive); that for `CCn1c(Sc2nnc(NC(=O)CCN3CCCC3)s2)nc2c1c(=O)n(C)c(=O)n2C` was 104% (inactive). Turning to `CC(C)[C@@]12C[C@@H](OC(=O)C3CO3)[C@@](C)(O1)[C@@H]1CC[C@@H](C)[C@H]1[C@@H]2OC(=O)/C=C/c1ccccc1` (some centres not stated), the growth was 93.3% (inactive). For `COc1cccc(CCC2CCCN(c3cc(C)nc(N)n3)C2)c1` (configuration not stated), the growth is 1.26% (active). The same measure for `CCCCCCN1C(=O)C2=C(c3ccc(Cl)cc3)Nc3c(c(C)nn3-c3ccccc3)C2c2ccccc21` (configuration not stated): 102% (inactive); for `S=c1[nH]cccc1-c1nnc2n1Nc1nc3ccc(Cl)cc3cc1CS2`: 104% (inactive). As for `Cn1c(=O)c2[nH]c(CCCCCCCCc3nc4ccccc4[nH]3)nc2n(C)c1=O`, the growth was 59.4% (inactive) and 71.2% (inactive). The same measure for `CS(=O)(=O)c1nccc(-c2c(-c3cccc(OCCc4ccccc4)c3)nc3sccn23)n1`: 99.4% (inactive); for `COc1cc(C(=O)NNC(=O)c2ccc(NC(=O)CCl)cc2)cc(OC)c1OC`: 77.9% (inactive). The same measure for `O=C(c1ccccc1)C1OC1c1ccc([N+](=O)[O-])cc1` (configuration not stated): 61.6% (inactive); for `Cc1cc(C)c(N2C(=O)CC(Sc3ccccc3N)C2=O)c(C)c1` (configuration not stated): 68.8% (inactive). The same measure for `O=C1C=CC2(NN=C(c3ccccc3)N2c2ccccc2)c2cccc(O)c21` (configuration not stated): 29.8% (inactive). As for `COc1ccccc1S(=O)Nc1ccccc1` (configuration not stated), the growth is 91.5% (inactive). The value for `CN(C)c1ccc(Cc2ccc(N(C)C)cc2Cl)c(Cl)c1` was 5.92% (active); that for `CS(=O)(=O)Nc1cccc(C(=O)NCc2ccc(N3CCOCC3)cc2)c1` was 91.9% (inactive); that for `O=C1C(=O)c2ccccc2C(O)=C1CCCc1ccc(C2CCCCCC2)cc1` was 45.6% (inactive). With `CCC(=O)OCc1ccc(OC)cc1`, the growth was 97% (inactive). The same measure for `CCCC(C)OCC(=O)O` (configuration not stated): 88.8% (inactive); for `COc1cc(-c2n/c(=C\c3c(O)[nH]c4ccc(Cl)cc34)cc3c2=Nc2ccccc2-3)ccc1F`: 96.6% (inactive).

On to `CC1CCC(C(=O)O)N1` (configuration not stated), for which the growth was 79.7% (inactive). The value for `CC(=O)Oc1c(C)c(C)c2c(c1C)CCC(C)(CC(=O)OCCCCCCCCCCC[P+](c1ccccc1)(c1ccccc1)c1ccccc1)O2` (configuration not stated) was -34.8% (active); that for `COc1ccc(Cc2cc(-c3ccccc3)nn(Cc3ccccc3)c2=O)cc1OC` was 25.8% (inactive). The value for `CCOC(=O)C12CCCC1=CC(=O)CC2` (configuration not stated) was 100% (inactive). The same measure for `O=C(NO)c1ccc(Cn2c(=O)n(-c3ccccc3)c(=O)c3ccccc32)cc1`: 1.26% (active); for `NC1=NC(c2ccccc2)C2=C(N1)/C(=C/c1ccccc1)CCC2` (configuration not stated): 80.7% (inactive). As for `CN(Cc1ccccc1)c1nc(Cl)c(C2CC(c3ccc(Cl)cc3)=Cc3[nH][nH]c(=O)c32)s1` (configuration not stated), the growth was 104% (inactive).

For the compound `CCOC(=O)C1=C(NC)OCC1=O`, the growth was 91.7% (inactive).

`c1ccc2cc(C[n+]3ccn(Cc4ccc5ccccc5n4)c3)ccc2c1`: the growth was -42.3% (active) and -25.4% (active). On to `Cn1cc(-c2cc3ncnc(Nc4ccc(CC(=O)Nc5cc(C(C)(C)C)on5)cc4)c3s2)cn1`, for which the growth is 57.5% (inactive). The same measure for `CN(C)CCCn1c(=O)c2ccccc2c2ccccc21`: 63.4% (inactive); for `O=S(=O)(NCCNc1cc(-c2cn(-c3ccccc3)nc2-c2cccc(O)c2)ccn1)c1cccc(F)c1`: 27.4% (inactive). Turning to `O=C(C(=Cc1ccccc1)C(=O)c1ccccc1)c1ccccc1`, the growth is 13% (inactive) and 110% (inactive). The value for `COc1ccc(-c2ncnc3c2ncn3C/C=C/CCl)cc1` was 65% (inactive) and 79.4% (inactive). The value for `N#CC1=C(N)n2nc(-c3ccncc3)nc2NC1c1cccc2ccccc12` (configuration not stated) was 89.8% (inactive); that for `Nc1ccn(-c2ccc(Br)cc2)c(=O)n1` was 125% (inactive). As to `Cc1[c-]onc1C.Cc1[c-]onc1C.[Ag].[Ag].[NH-]S(=O)(=O)c1ccc(N=Nc2cc(N=Nc3ccc(S([NH-])(=O)=O)cc3)c3c(NC(=O)C(Cl)Cl)cccc3c2OC(=O)C(Cl)Cl)cc1`, the growth was 38.1% (inactive). On to `COc1ccc(CCn2cnn3c(=O)c4ccccc4nc3c2=O)cc1OC`, for which the growth was 92.4% (inactive) and 103% (inactive). The same measure for `NCCCOc1cc2ccccc2cc1C(=O)NCCCOc1cc2ccccc2cc1C(=O)Nc1ccc(Cl)cc1O`: -62% (active); for `CC(=O)c1cc(O)c2ccccc2c1O`: 63.9% (inactive). For `CCOC(=S)SCc1ccc(Cl)cc1`, the growth was 65.8% (inactive). The value for `COc1ccc(C2c3sc4c(F)cccc4c3Oc3nc[nH]c(=O)c32)cc1` (configuration not stated) was -44.6% (active). The same measure for `O=C(CN1C(=O)CCC1=O)Nc1ncc(Cc2ccc(F)cc2)s1`: 98.2% (inactive). As for `Oc1c(Cl)cc(Cl)cc1/C=N/Nc1nnc(N/N=C/c2cc(Cl)cc(Cl)c2O)c2ccccc12`, the growth was -24% (active). The same measure for `COc1ccc(C2NC(=O)C(C#N)c3c2sc2c(F)cccc32)cc1` (configuration not stated): 10.5% (inactive); for `CC(=O)N(N=Nc1ccccc1)c1cccc2ccccc12`: 116% (inactive).

As to `Oc1ccc(Cl)cc1Cc1cc(Cl)ccc1O`, the growth is 33.8% (inactive). The value for `O=C(Nc1nn(-c2ccc(Cl)cc2Cl)nc1-c1ccccc1)c1ccccc1` was 83.8% (inactive). The value for `N#CC1(Nc2ccc3c4c(cccc24)CC3)CCCCC1` was 72.2% (inactive); that for `Cc1cccc2nnc(-c3ccccc3)n12` was 99% (inactive); that for `COC(=O)c1c2c(c(C)[n+]([O-])c1C)C(=O)C(NCc1ccc(Cl)cc1)=CC2=O` was 80.3% (inactive).

Take `CNC(=O)c1cccc(-c2ccc3c(N4CCOC[C@@H]4C)nc(N4CCOC[C@@H]4C)nc3n2)c1`: the growth is 28.2% (inactive) and 7.66% (active). The value for `COc1cc2cc(Oc3ccc(NC(=O)Nc4ccc(Cl)c(Cl)c4)cc3)c(C)nc2cc1OCCN1CCOCC1` was 97.9% (inactive).

Consider `OC(c1ccccn1)C(O)c1ccccn1` (configuration not stated), for which the growth was 97.3% (inactive). The value for `C/C(=N/O)c1ccc(F)cc1` was 102% (inactive); that for `Brc1c(-c2ccncc2)nc2n1CCS2` was 44.4% (inactive); that for `O=C(NNc1ccccc1)OCc1ccccc1` was 5.98% (active). Turning to `COc1cc(-c2nn(-c3cccc(NC(=O)NCCNC(=O)c4ccccc4)c3)cc2-c2ccncc2)ccc1Cl`, the growth was -8.76% (active).

As for `COc1cc(/C=C/C(=O)c2c(C)n([O-])c3ccccc3[n+]2=O)cc(OC)c1OC`, the growth is -10.8% (active). The value for `COc1ccc(Oc2ccccc2NC(=O)CNC(=O)c2cccc3ccccc23)cc1` was -22.8% [5 µM] (active); that for `COc1cccc(NC(=O)[C@H](C(C)C)n2c(=O)[nH]c3ccccc3c2=O)c1` was 86.2% (inactive). The same measure for `CC(C)(C)n1cc(-c2ccnc(NCCNS(=O)(=O)c3cccc(F)c3)c2)c(-c2ccccc2)n1`: 73.5% (inactive); for `COc1cc(Nc2nc3ccccc3nc2NS(=O)(=O)c2ccc(NC(=O)c3ccc(C)c(OC)c3)cc2)cc(OC)c1`: 74.8% (inactive) and 26.7% (inactive).
